In PubChem BioAssay (Tox21) one finds Potency data, which are given here for ten compounds.

The nature of experiment [1]: qHTS assay to identify small molecule antagonists of the estrogen related receptor (ERR) signaling pathway - cell viability counter screen (AID 1224818).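 Note: series mostly up to about 46 µM; viability measured after 17.5 h of compound exposure.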 Put shortly:
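Cells carrying the ERR pathway reporter were seeded and incubated for 6 hours before compound addition. After a 17.5-hour exposure at 37 C, live-cell protease activity was measured by CellTiter-Fluor fluorescence following 30 minutes of incubation.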
For orientation: qHTS replaces the single test concentration by a dilution series.

Experiment [2] in a line: qHTS assay to identify small molecule antagonists of the estrogen related receptor (ERR) signaling pathway (AID 1224819;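 note: luminescence from an ERR-driven luciferase reporter measured with One-Glo reagent; series mostly up to about 46 µM; nearly all actives have a fitted effect of over 50% in size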). The essentials:
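Compounds dissolved in DMSO were pin-transferred onto ERR cells that had been plated 6 h earlier, and cells were then incubated 18 h at 37 C; signal was luciferase luminescence via One-Glo.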

Experiment [3] can be described thus: qHTS assay to identify small molecule agonists of the estrogen related receptor (ERR) signaling pathway (AID 1224820). Note: potency is the fitted concentration of half-maximal effect. Put shortly: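 Quantitative HTS of the LOPAC library used NTP ERR reporter cells treated 18 h at 37 C. Signal is luminescence after One-Glo addition and a 30 min room-temperature incubation.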
The nature of experiment [4]: qHTS assay to identify small molecule antagonists of the estrogen related receptor signaling pathway with the pleiotropic PPARgamma coactivator (PGC) cell viability counter screen (AID 1224822;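 note: series mostly up to about 46 µM; viability read after 17.5 h compound exposure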). The essentials:
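Seed PGC/ERR cells (2,000/well); incubate 6 h at 37 C/5% CO2; pin-transfer compounds in DMSO; incubate 17.5 h at 37 C; add CellTiter-Fluor; after 30 min read fluorescence.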

Experiment [5] concerns estrogen-related receptor alpha (ERRalpha) with PGC-1alpha coactivator, human. Nature of the experiment: qHTS assay to identify small molecule antagonists of the estrogen related receptor signaling pathway with the pleiotropic PPARgamma coactivator (PGC) (AID 1224821; calls by dose curve;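 note: series mostly up to about 46 µM; lower luminescence signal means antagonism of PGC/ERR signalling; nearly all actives have a fitted effect of over 50% in size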). Put shortly:
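Quantitative HTS for antagonism: PGC/ERR cells received compounds after 6 h attachment and were incubated 18 h at 37 C, with luminescence (One-Glo) as the endpoint.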

Experiment [6] can be described thus: qHTS assay to identify small molecule agonists of the estrogen related receptor signaling pathway with the pleiotropic PPARgamma coactivator (PGC) (AID 1224823). Put shortly: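 Cell-based luciferase assay in the NTP-supplied PGC/ERR line, 2,000 cells/well; 18 h compound exposure at 37 C, luminescence after One-Glo.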

Structures are written as SMILES. Results filed as inconclusive are left out. Values without a mark were called inactive. Active and inactive are the calls of the source. Unless noted, calls come from the whole dose curve; as a rule, active = well fitted curve in the direction sought with a large enough effect in the repeat runs; inconclusive = weak or mixed curves; inactive = no such curve, though single readings can be large; an effect the other way counts as inactive or inconclusive.

Regarding `COc1ccc2c(c1)C13CCCCC1C(C2)N(C)CC3` (configuration not stated), the Potency result in experiment [1], in experiment [2], in experiment [3] and in experiment [4] was “inactive” each time.

For the compound `O=C(N[C@H]1CN2CCC1CC2)c1ccc(Cl)cc1`, the Potency result in experiment [1], in experiment [3], in experiment [5], in experiment [4] and in experiment [6] was “inactive” throughout.

Consider `C#CCOC(=O)C1=CCCN(C)C1`, for which the Potency entry in experiment [1], in experiment [5] and in experiment [4] was “inactive” throughout. Also, in experiment [3], the Potency was 22 µM (active).

As to `CC(N)c1cccc(Cl)c1Cl` (configuration not stated), the Potency result in experiment [1], in experiment [3], in experiment [5], in experiment [4] and in experiment [6] was “inactive” in each case.

Regarding `Nc1cc2c(ncn2CCOCP(=O)(O)O)c(=O)[nH]1`, the Potency result in experiment [1], in experiment [3], in experiment [5], in experiment [4] and in experiment [6] was “inactive” throughout.

Regarding `C[C@@H](N)Cc1cnc[nH]1`, the Potency entry in experiment [1], in experiment [3], in experiment [5] and in experiment [4] was “inactive” throughout.

For `C[N+]1(C)CCOC(O)(c2ccc(-c3ccc(C4(O)C[N+](C)(C)CCO4)cc3)cc2)C1` (configuration not stated), the Potency result in experiment [1], in experiment [2], in experiment [5], in experiment [4] and in experiment [6] was “inactive” throughout.

For the compound `C#CCN[C@H](C)Cc1ccccc1`, the Potency entry in experiment [1], in experiment [3], in experiment [5], in experiment [4] and in experiment [6] was “inactive” throughout.

On to `CCN(CC)c1ncnc2c1ncn2[C@@H]1O[C@H](COP(=O)(O)OP(=O)(O)C(Br)(Br)P(=O)(O)O)[C@@H](O)[C@H]1O`, for which the Potency result in experiment [1], in experiment [3], in experiment [5], in experiment [4] and in experiment [6] was “inactive” in each case.

On to `NC1CCc2cc(O)c(O)cc2C1` (configuration not stated), for which the Potency entry in experiment [1], in experiment [2], in experiment [3], in experiment [5] and in experiment [6] was “inactive” throughout.
